Compounds with a hit are over-represented: about 3.5% of the library has one in this group of screens.
TEAD-YAP inh: TEAD-YAP interaction inhibition; HEK-TIYL cells, TEAD-Gal4/YAP UAS-luciferase luminescence; inhibition, % at 9.12 µM; hit rate 1.4% among 640,000; AID 1259422; in the data active = inhibition above about 32%;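 also: 0% = median of test compound wells and 100% = reference inhibitor wells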
MITF primary: blocks human microphthalmia-associated transcription factor; O75030; AlphaScreen MITF homodimerization, bead proximity signal; inhibition, % at 2.6 µM; hit rate 0.91% among 650,000; AID 1259374; in the data active = inhibition above about 50%;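 also: 0% = vehicle wells with protein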
FBW7 act: activators of human E3 ligase FBW7; hit rate 0.13% among 650,000; normalized activity (activation), % at 26.1 µM; AlphaScreen FBW7–phospho-cyclin E peptide binding, activator screen; Q969H0; in the data active = normalized activity above about 1.9%;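 also: purified mutant Fbw7 with reduced substrate affinity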
Target sequence (Q969H0 whole entry, looked up): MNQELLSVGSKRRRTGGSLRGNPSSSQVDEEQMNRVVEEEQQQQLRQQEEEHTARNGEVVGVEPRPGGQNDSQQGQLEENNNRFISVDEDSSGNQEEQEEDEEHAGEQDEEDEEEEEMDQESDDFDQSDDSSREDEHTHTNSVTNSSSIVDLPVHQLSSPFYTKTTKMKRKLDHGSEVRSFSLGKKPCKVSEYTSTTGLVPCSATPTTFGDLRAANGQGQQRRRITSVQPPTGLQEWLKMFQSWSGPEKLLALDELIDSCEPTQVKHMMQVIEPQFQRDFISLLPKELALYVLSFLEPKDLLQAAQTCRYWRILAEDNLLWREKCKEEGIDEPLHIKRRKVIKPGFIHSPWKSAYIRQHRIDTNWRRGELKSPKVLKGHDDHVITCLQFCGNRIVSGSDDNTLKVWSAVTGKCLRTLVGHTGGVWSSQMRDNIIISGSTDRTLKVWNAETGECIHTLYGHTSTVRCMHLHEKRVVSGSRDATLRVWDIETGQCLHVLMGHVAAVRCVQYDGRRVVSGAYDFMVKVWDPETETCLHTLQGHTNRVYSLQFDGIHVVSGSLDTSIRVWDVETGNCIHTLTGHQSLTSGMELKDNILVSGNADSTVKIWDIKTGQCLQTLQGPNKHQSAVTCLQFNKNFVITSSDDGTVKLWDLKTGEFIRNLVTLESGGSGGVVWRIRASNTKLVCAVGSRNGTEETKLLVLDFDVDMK
GPR151 ag: activators of human GPR151; Q8TDV0; PathHunter beta-arrestin GPR151 cells, luminescence; activation, % at 11.2 µM; hit rate 1% among 650,000; AID 1508602; in the data active = activation above about 4.9%;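 also: 0% = median of compound wells and 100% = cells with positive control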
GPR151 conf act: confirmation of human GPR151 activators. shares compounds with GPR151 ag. GPR151 PathHunter beta-arrestin cells, luminescence, 90 min; % of EA-reagent control over plate median. activation, % at 11.2 µM. 6,700 tested, under 10 active;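 active = mean percent activation across replicates above the confirmation screen cutoff of 4.91%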
GPR119 counter: counter-screen for GPR151 activators: effect on human GPR119 | shares compounds with GPR151 ag | GPR119 PathHunter beta-arrestin cells, luminescence, 90 min; 0 = compound-well median, 100 = enzyme-acceptor control | activation, % at 11.2 µM | hit rate 0.3% among 6,700;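 active = mean percent activation in the counterscreen above 29.09%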;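 also: counterscreen on off-target GPR119 to flag nonselective hits from the GPR151 activator screen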
* = called active by the depositor; ! = repeats disagree.

How did CC(C)c1ccc(-c2cc(C3CC3)nc(N)c2C#N)cc1 do in these assays?
TEAD-YAP inh: -4; MITF primary: 1; FBW7 act: 0; GPR151 ag: -1

What do the screens show for `C/C(=N\Nc1ccccc1)c1no[n+]([O-])c1C`?
TEAD-YAP inh: -6; MITF primary: 0; FBW7 act: 0; GPR151 ag: 6.1*; GPR151 conf act: -1; GPR119 counter: -7

How did CC(C)(C)n1nc2c(c1NC(=O)c1ccccc1I)CSC2 do in these assays?
TEAD-YAP inh: 1; MITF primary: -2; FBW7 act: 0; GPR151 ag: -1

How did Cc1ccc(C(=O)c2cc([N+](=O)[O-])ccc2N2CCOCC2)cc1 do in these assays?
TEAD-YAP inh: 9; MITF primary: 10; FBW7 act: 0; GPR151 ag: 0

What do the screens show for `CCOc1ccc(C(=O)Nc2ccc(S(=O)(=O)NC(C)(C)C)cc2)cc1OCC`?
TEAD-YAP inh: 2; MITF primary: 24; FBW7 act: 0; GPR151 ag: 5.9*; GPR151 conf act: 1; GPR119 counter: -4

What do the screens show for `CCCCC/C=C\C/C=C\C/C=C\C/C=C\CCCC(=O)S[C@H](COCCCCCCCCCCCCCCCC)COP(=O)(O)OCC[N+](C)(C)C`?
MITF primary: 19; GPR151 ag: 0

Results for COc1ccc(C2=Nc3ccccc3N=C(c3cc(OC)ccc3O)C2)cc1 ?
TEAD-YAP inh: -27; MITF primary: 17; FBW7 act: 0; GPR151 ag: -1

How did CSc1cccc(N=CC2=C(O)CC(C)(C)CC2=O)c1 do in these assays?
TEAD-YAP inh: 3; MITF primary: -11; FBW7 act: 0; GPR151 ag: 7.1*; GPR151 conf act: -1; GPR119 counter: -4

How did CCOC(=O)C1CCN(C(=O)/C=C/c2cccc([N+](=O)[O-])c2)CC1 do in these assays?
TEAD-YAP inh: -7; MITF primary: 0; FBW7 act: 0; GPR151 ag: 6.6*; GPR151 conf act: 0; GPR119 counter: 1

How did O=C(COc1cccc(Cl)c1Cl)c1ccc[nH]1 do in these assays?
TEAD-YAP inh: -9; MITF primary: 0; FBW7 act: 0; GPR151 ag: 9.9*; GPR151 conf act: 0; GPR119 counter: -12

What do the screens show for `O=C(/C=C/c1ccccc1Cl)Nc1nnc(Cc2ccc(F)cc2)o1`?
TEAD-YAP inh: 3; MITF primary: -3; FBW7 act: 0; GPR151 ag: 0

How did O=C(CSc1nnnn1-c1ccc(F)cc1)NCc1ccccc1C(=O)O do in these assays?
TEAD-YAP inh: -1; MITF primary: 16; FBW7 act: 0; GPR151 ag: 10*; GPR151 conf act: 0; GPR119 counter: 2

Results for Cc1ccc(NC(=O)C(C)N2C(=O)c3ccccc3C2=O)cc1C (centres undefined) ?
TEAD-YAP inh: 3; MITF primary: -2; FBW7 act: 0; GPR151 ag: 6.3*; GPR151 conf act: 0; GPR119 counter: -8

Results for O=C(COc1ccc2ccccc2c1)Nc1cccc(C(=O)Nc2ccccc2C(=O)O)c1 ?
TEAD-YAP inh: 8; MITF primary: -4; FBW7 act: 0; GPR151 ag: 1

What do the screens show for `O=C(COC(=O)c1cc([N+](=O)[O-])ccc1NCCO)Nc1ccc(F)cc1F`?
TEAD-YAP inh: -17; MITF primary: -1; FBW7 act: 0; GPR151 ag: 5.6*; GPR151 conf act: 0; GPR119 counter: -5

How did COc1cccc(C(=O)N=c2sc3cc(F)ccc3n2C)c1OC do in these assays?
TEAD-YAP inh: 67*; MITF primary: -19; FBW7 act: 0; GPR151 ag: 6.6*; GPR151 conf act: 0; GPR119 counter: 10

How did C/C(=N\N=C1/NC(=O)C(C)S1)c1ccccc1 (centres undefined) do in these assays?
TEAD-YAP inh: 1; MITF primary: 4; FBW7 act: 0; GPR151 ag: 1

Results for CCC(=O)NCCSc1ncc(-c2ccccc2)[nH]1 ?
TEAD-YAP inh: -14; MITF primary: 5; FBW7 act: 0; GPR151 ag: 5.2*; GPR151 conf act: -1; GPR119 counter: -2

Results for O=C(/C=C/c1ccco1)NC(=S)Nc1ccccc1 ?
TEAD-YAP inh: -12; MITF primary: 4; FBW7 act: 0; GPR151 ag: 1

How did Cc1nn(CC(=O)NCC#N)c(C)c1[N+](=O)[O-] do in these assays?
TEAD-YAP inh: -4; MITF primary: -3; FBW7 act: 0; GPR151 ag: 5.0*; GPR151 conf act: 0; GPR119 counter: -3

Results for COc1cccc(-c2noc(/C=C/c3ccc(OC)c(OC)c3)n2)c1 ?
TEAD-YAP inh: -23; MITF primary: 14; FBW7 act: 0; GPR151 ag: 1

What do the screens show for `COC(=O)c1ccc(CC2(C)C(=O)Nc3ccc(-c4cccnc4)cc32)o1` (centres undefined)?
TEAD-YAP inh: 13; MITF primary: 18; FBW7 act: 1; GPR151 ag: 0

How did O=C(CSc1cn(CC(=O)N2CCOCC2)c2ccccc12)NC1CCCC1 do in these assays?
TEAD-YAP inh: -2; MITF primary: -12; FBW7 act: 0; GPR151 ag: 5.4*; GPR151 conf act: 0; GPR119 counter: 3

How did CNC(=O)C(O)C(C)(C)CO (centres undefined) do in these assays?
TEAD-YAP inh: -3; MITF primary: 2; FBW7 act: 0; GPR151 ag: -1

What do the screens show for `COc1c(C)cccc1C(=O)Nc1ccc2oc(=O)ccc2c1`?
TEAD-YAP inh: -22; MITF primary: -2; FBW7 act: 0; GPR151 ag: 1

How did COc1cccc(/C=N/NC(=O)c2cc(-c3ccco3)[nH]n2)c1O do in these assays?
TEAD-YAP inh: 23; MITF primary: 41; FBW7 act: -1; GPR151 ag: 0

Results for CCOC(=O)c1cccc(NC(=O)C(CCSC)NC(=O)C2CCC(C)CC2)c1 (centres undefined) ?
TEAD-YAP inh: -5; MITF primary: -5; FBW7 act: 0; GPR151 ag: 0

How did CCCN(CCC)C(=O)c1sc2nc(C)nc(N3CCCCC3)c2c1C do in these assays?
TEAD-YAP inh: -3; MITF primary: -2; FBW7 act: 0; GPR151 ag: 5.5*; GPR151 conf act: 1; GPR119 counter: -2

Results for COc1ccccc1C(=O)NC(C)CCc1ccccc1 (centres undefined) ?
TEAD-YAP inh: 13; MITF primary: -4; FBW7 act: 0; GPR151 ag: 0

Source: PubChem
